Bioassay records deposited in PubChem by National Center for Advancing Translational Sciences (NCATS).
VACV Venus inh: inhibitors of vaccinia virus (Venus reporter); AID 720580; Potency, µM (doses to about 36.5 µM), for inactives: top-dose activity change, negative = inhibition, hits mostly inhibitors; actives 0.46% (n = 330,000); Vaccinia virus Venus reporter expression, fluorescence; calls by dose curve; tested in A549 cells; further: potency means the concentration at half of the fitted maximal effect; nearly all actives have a fitted effect of over 30% in size
Marburg entry inh: Marburg virus entry inhibition; Potency, µM (highest dose often 37.8 µM), for the others: top-dose activity change, negative = inhibition, hits mostly inhibitors; Marburg virus pseudotyped entry inhibition, cell reporter; actives 1.8% (n = 300,000); calls by dose curve; tested in HEK293 cells; further: potency means the concentration at half of the fitted maximal effect
FMDV antiviral: blocks foot and mouth disease virus. FMDV antiviral cell-based qHTS. Potency, µM (titrated, usually from 57.9 µM), for the others: at the top dose activity change, negative = inhibition, actives largely listed as inhibitors. actives 1.2% (n = 410,000). AID 1159524; calls by dose curve; tested in HEK293T cells; further: read-out not given here; potency means the concentration at half of the fitted maximal effect; nearly all actives have a fitted effect of over 45% in size
HCMV antiviral: human cytomegalovirus inhibition; HFF cells, HCMV-luciferase reporter, 72 h; active compounds read low; activity change, negative = inhibition, % at 57.5 µM; actives 4.5% (n = 410,000); in the data active means activity change below about -60%; inconclusive means no clear call, values can overlap the other calls; inactive means above about -39%
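HFF cells seeded 16 h at 37C, treated with compounds, infected with luciferase-reporter HCMV at MOI 1 PFU/cell; luciferase read at 72 h post infection, normalized to buffer-only and Salinomycin controls.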
Lassa entry inh: blocks Lassa virus binding to or entry into cells; actives 1.2% (n = 300,000); Lassa virus pseudotype entry inhibition, cell reporter; Potency, µM (doses to about 37.9 µM), for inactives: top-dose activity change, negative = inhibition, most hits filed as inhibitors; calls by dose curve; tested in HEK293 cells; further: potency means the concentration at half of the fitted maximal effect; nearly all actives have a fitted effect of over 50% in size
VACV mCherry inh: vaccinia inhibition (mCherry reporter); Vaccinia virus mCherry reporter infection, fluorescence; actives 0.63% (n = 310,000); Potency, µM (top dose mostly 36.5 µM), for inactives: at the top dose activity change, negative = inhibition, most hits filed as inhibitors; AID 720579; calls by dose curve; tested in A549 cells; further: potency means the concentration at half of the fitted maximal effect; nearly all actives have a fitted effect of over 35% in size
Numbers without * were called inactive; i = inactive; ? = inconclusive; . = no result given; ! = a repeat was not active; [ ] = remark or other dose. In the library only some 6.5% were active in any assay of this set; here they are far more common. On the % scale 0 is the no-effect control and ±100 the full control effect.

SMILES	VACV Venus inh	Marburg entry inh	FMDV antiviral	HCMV antiviral	Lassa entry inh	VACV mCherry inh
Nc1nc(N)c(S(=O)(=O)c2ccccc2)c(Nc2ccc(F)cc2)n1	2%	-27%[46.1 µM]	-4%	-1	-3%[46.1 µM]	-2%
CC(C)(C)c1ccc(O[C@@H]2[C@H](O)CO[C@@H]2/C=C/C#Cc2ccccc2)cc1	.	-16%[14.2 µM]	.	.	.	.
CCc1ccccc1NC(=O)CCc1c(C)nn(-c2ccc(N3CCOCC3)nn2)c1C	-4%	.	-19%	-62*!	6%[46.1 µM]	-9%
c1ccc(-c2cccc(-c3ccccn3)n2)nc1	.	2.1µM*	10%	-101*	2.1µM*	.
COc1ccc(CCNC(=O)c2ccc3c(c2)N(Cc2ccc(F)cc2)C(=O)CS3)cc1OC	-12%	.	?	-66*	?	-12%
O=C(NC1CCCCCC1)c1c(O)c2cccc3c2n(c1=O)CCC3	.	0%	.	.	.	.
COc1ccccc1NC(=O)Cn1c(C)cc(C)c(C#N)c1=O	-3%	.	-26%	13	-17%[46.1 µM]	12%
COc1ccccc1C1C2=C(CC(C)(C)CC2=O)N(CC(=O)O)C2=C1C(=O)CC(C)(C)C2	.	.	5%	2	.	.
OC(c1ccccc1)(c1ccccc1)C1CCN(CCCOc2ccc(C(F)(F)F)cc2)CC1	.	.	.	-81*	.	.
Cc1ccc(/C=C2\C(=O)NC(=O)N(CCc3ccc(F)cc3)C2=O)o1	.	1%	22µM*	27	.	.
Cc1ccc(NCc2cccn2-c2nnc(N3CCC(C(=O)NCc4ccc(OC(C)C)cc4)CC3)s2)cc1	?	?	?	-80*	.	?
CCN1C(=O)/C(=C/c2ccc3c(c2)CCN3CCCCl)C(=O)NC1=S	15%	-25%	?	-33	-18%	12%
Cc1c(C(=O)NC2CCCC2)sc2ncnc(NCCN(C)C)c12	-4%	.	-5%	.	.	-7%
COc1ccc([N+](=O)[O-])cc1NC(=O)c1ccc(CN(c2ccccc2)S(C)(=O)=O)cc1	-15%	1%	-20%	-15	-10%	-17%
COc1ccc(CN(CC(=O)NC2CCCCC2)C(=O)CCC(=O)Nc2nccs2)cc1	1%	-29%[46.1 µM]	-8%	17	?	i
CC(C)(C)C1CCC(=NNC(=S)NCc2ccccc2)CC1 (centres undefined)	-5%	0%[46.1 µM]	-23%	-62*	?	?
CC1(C)Cc2ccccc2C(c2cc3ccccc3oc2=O)=N1	?	1%	-16%	-70*	-1%	.
COC(=O)c1cc(NC(=O)CC(=O)c2cccc(N)c2)cc(C(=O)OC)c1	-14%	.	-10%	-11	.	-7%
O=C(NCc1ccco1)/C(=C/C=C\c1ccccc1)NC(=O)c1ccc(Br)o1	-9%	?	35%	-69*	?	-17%
CC1(C)Cc2ccccc2C(/C(=N\Nc2cccc(Cl)c2)C(N)=O)=N1	?	?	?	-102*	?	?
FC(F)(F)c1nc(-c2ccncc2)ncc1-c1nnnn1-c1ccccc1	.	-1%	-13%	3	-7%	.
Cc1cc(C(=O)COC(=O)c2ccc(O)cc2O)c(C)n1-c1ccccc1	?	?	-22%	-12	11µM*	?
Cc1cc(OCC(=O)Nc2cccnc2)c2c(C)cc(=O)oc2c1	.	.	-15%	1	.	.
Cc1ccc2[nH]c(C)c(/C=N/Nc3nc4ccccc4s3)c2c1	.	?	-21%	56	3%	.
CC1(C(=O)Nc2ccc3c(c2)OCCO3)CCN1C(=O)c1ccccc1CCc1ccccc1 (centres undefined)	-7%	.	?	-37	.	-13%
SMILES	VACV Venus inh	Marburg entry inh	FMDV antiviral	HCMV antiviral	Lassa entry inh	VACV mCherry inh
Cc1cccc2cc(CN(C(=S)NCC(C)C)C3CCCC3)c(=O)[nH]c12	-21%	?	-9%	-19	-17%	-12%
C/C(=N\NC(=O)c1cc(-c2cccc([N+](=O)[O-])c2)n[nH]1)c1ccccc1O	?	?	-19%	39	?	10µM*
Cc1nc(N)nc(N)c1CCCc1ccc(Cl)c(Cl)c1	-71%	?	-9%	-87*	?	-58%
Cc1cc(C)cc(NC(=O)CSc2nc3c([nH]c4ccccc43)c(=O)n2-c2ccc(F)cc2)c1	-4%	.	0%	-88*	-23%[46.1 µM]	-14%
COc1cccc(N2CCN(C(=O)c3cnn(-c4ccc(C)cc4C)c3C3CCN(C(=O)OC(C)(C)C)CC3)CC2)c1	-18%	.	?	22	1.1µM*	-27%
CS(=O)(=O)c1ccc(CNC(=O)C2(C(F)(F)F)CC(CCCO)CCCO2)cc1 (centres undefined)	?	.	0%	-67*	.	11µM*
O=[N+]([O-])c1ccc(/C=N/N=C/c2ccc([N+](=O)[O-])o2)o1	-9%	?	?	-100*	?	-4%
O=C(CCC1N=C2c3ccccc3N=C(SCC(=O)Nc3ccc(F)cc3)N2C1=O)NCc1cccs1 (centres undefined)	42%	.	?	-80*	11%[46.1 µM]	-28%
Cc1ccc2ncc(C(=O)c3ccc(C)c(C)c3)c(S(=O)(=O)c3ccccc3)c2c1	-6%	?	-17%	-92*	.	-19%
CC(C)CC1(C(=O)NCc2cc(F)cc(C(F)(F)F)c2)C=CCN1C(=O)c1ccccc1 (centres undefined)	-29%	-42%	6%	-6	-1%	-3%
COc1ccc(-c2nc3ccc(C)cn3c2CC2CCCCC2)cc1OC	-3%	.	-10%	24	.	i
CC1CCN(Cc2c(C(=O)N/N=C/c3cc(Br)ccc3O)nnn2-c2nonc2N)CC1	?	2µM*	-7%	-102*	?	?
NC1CONC1=O (centres undefined)	-17%	17%	0%	.	28%	i
CN(C)C(=O)O/N=C(\N)COc1ccc(C(C)(C)C)cc1	.	.	-16%	-100*	.	.
Cc1ccc(-n2ncc3c2CCCC3NC(=O)c2ccoc2)cc1C (centres undefined)	-25%	?	-28%	?	-30%	?
Cc1cc(NC(=O)c2sccc2C)n(-c2nc3ccccc3[nH]2)n1	?	?	?	-70*	-11%	?
COc1ccc(N2C(=O)CCSC23C(=O)N(Cc2ccc(F)cc2)c2ccccc23)cc1 (centres undefined)	?	.	-14%	?	?	11µM*
Oc1ccc(C=Nc2ccc(N3CCOCC3)cc2)c(O)c1	-10%	?	16%	11	?	-7%
COc1cc(OC)c(OC)cc1CN1CCN(Cc2ccc(SC)cc2)CC1	.	7.3µM*	-26%	-36	?	.
